Assay results as given in PubChem BioAssay (NCI).
About 83,000 compounds went through this panel and 20% of them were active in at least one assay; those are over-represented in the sample as a whole.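 Single-concentration screen, 48 h exposure, 96-well plates. Endpoint: percent growth. Below 10 = active.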 A number with no mark means an inactive call. Active and inactive are the calls of the source.

Key:
Experiment in all cases: NCI-60 one-dose screen, 48 h (100 = growth as untreated, 0 = no growth, -100 = all killed)
Details in all cases: 10 µM unless noted
[1] = system: RPMI-8226 leukemia
[2] = system: OVCAR-8 ovarian
[3] = system: OVCAR-5 ovarian
[4] = system: OVCAR-4 ovarian
[5] = system: SK-OV-3 ovarian
[6] = system: IGROV1 ovarian
[7] = system: OVCAR-3 ovarian
[8] = system: NCI/ADR-RES ovarian
[9] = system: T-47D breast
[10] = system: BT-549 breast
[11] = system: MDA-MB-435 melanoma
[12] = system: SW-620 colon
[13] = system: MCF7 breast
[14] = system: HCT-116 colon
[15] = system: HCC-2998 colon
[16] = system: KM12 colon
[17] = system: HS 578T breast

SMILES | growth [1] | growth [2] | growth [3] | growth [4] | growth [5] | growth [6] | growth [7] | growth [8] | growth [9] | growth [10] | growth [11] | growth [12] | growth [13] | growth [14] | growth [15] | growth [16] | growth [17]
C=C1C(=O)O[C@H]2[C@H]1CC/C(COC(=O)CCCCCCCCC(=O)OC/C1=C/CC[C@@]3(C)O[C@H]3[C@H]3OC(=O)C(=C)[C@@H]3CC1)=C\CC[C@@]1(C)O[C@@H]21 | -6.37% (active) | 10.2% | 28.9% | 29% | 86.9% | -19.2% (active) | 2.11% (active) | 2.99% (active) | -27.3% (active) | 2.59% (active) | 8.17% (active) | 2.58% (active) | -37% (active) | -62.7% (active) | 44.2% | 20.2% | –
O=C(C[n+]1cccc2cc(Cl)ccc21)c1ccc2c(c1)CCCC2 | 7.65% (active) | 25.6% | 28.3% | 16.2% | 16.9% | 33.7% | 0.868% (active) | 101% | 2.41% (active) | 22.2% | 10.8% | 35.6% | 4.57% (active) | 7.99% (active) | 27.7% | 14.7% | –
CC1CCCN(CCCCCOc2ccc3oc4ccc(Cl)cc4c(=O)c3c2)C1 (stereo not given) | 61.8% | 75% | 70.4% | 63.2% | 91.9% | 68.7% | 76.6% | 73% | 64.8% | 80.3% | 25.1% | 56.6% | 60.8% | 32.2% | 78.3% | 59.4% | –
C=C1C(=O)O[C@H]2[C@H]1CC/C(COC(=O)n1ccnc1)=C\CC[C@@]1(C)O[C@@H]21 | 85.3% | 99.8% | 117% | 103% | 102% | 77.7% | 57% | 102% | 78.2% | 94.8% | 99.6% | 71.2% | 76.8% | 81.6% | 104% | 105% | –
O=CN1N=C(c2ccc(F)cc2)CC1c1cccc(Nc2ccnc3cc(C(F)(F)F)ccc23)c1 (stereo not given) | 24.6% | 41.5% | 95.2% | 41% | 69.1% | 67.9% | 59.8% | 47.4% | 26.4% | 44.3% | 58.2% | 79.1% | 25.3% | 41.8% | 76.3% | 55.9% | –
c1ccc(-c2n(Cc3ccc4ccccc4n3)cc[n+]2Cc2ccc3ccccc3c2)cc1 | -2.59% (active) | 3.17% (active) | 22% | 14.3% | -12.4% (active) | -15.4% (active) | 6.21% (active) | 96% | -14.7% (active) | 3.57% (active) | – | 8.55% (active) | – | – | -13.2% (active) | -38.5% (active) | 15.1%
O=C(Nc1ccc(S(=O)(=O)NC2CCCCCC2)cc1)C(c1ccccc1)S(=O)(=O)c1ccc(F)cc1 (stereo not given) | -23.1% (active) | 8.45% (active) | 5.42% (active) | 4.28% (active) | 3.67% (active) | 9.4% (active) | 3.59% (active) | 15.1% | 8.11% (active) | -3.97% (active) | -17% (active) | 24.6% | 0.0605% (active) | 5.61% (active) | 15.4% | 5.09% (active) | –
O=C(/C(=C/c1ccc([N+](=O)[O-])cc1)SCc1ccc(Cl)cc1)c1ccc(F)cc1 | -25.6% (active) | 57.8% | 95.4% | 60.9% | 63.9% | 58.4% | 54% | 51% | 36.4% | 78.2% | 49.2% | -9.4% (active) | -11.9% (active) | -54.9% (active) | 84.5% | 23.3% | –
O=C(/C(=C/c1ccc([N+](=O)[O-])cc1)SCc1ccccc1)c1ccc(Cl)cc1 | -15.8% (active) | 76.2% | 95.4% | 74.5% | 87.6% | 57% | 70.6% | 62% | 47.8% | 89.2% | 85.7% | 4.23% (active) | 7.72% (active) | 30.5% | 97.3% | 65.6% | –
CC(C)C[C@H](C(=O)O)N(C)C(=O)[C@@H]1CCCN1C(=O)[C@H](C)OC(=O)[C@H](CCC(N)=O)NC(=O)[C@@H]1CCC(=O)N1 | 108% | 103% | 100% | 86.8% | 92.8% | 114% | 103% | 111% | 86.8% | 94.2% | 106% | 106% | 85.2% | 99.2% | 108% | 100% | –
NC(=O)c1ccc2nc3c(n2c1)C(=O)C(=O)c1ccccc1-3 | -28.1% (active) | -61.2% (active) | -86.4% (active) | -97.3% (active) | -89.2% (active) | -48.8% (active) | -99.2% (active) | -1.27% (active) | -46.2% (active) | -94.3% (active) | – | -50.4% (active) | -55.5% (active) | -79.4% (active) | -84.5% (active) | -50.1% (active) | -6.37% (active)
N#Cc1nc(-c2ccccc2)oc1S(=O)(=O)NCC(c1ccc(Cl)cc1)N1CCCCC1 (stereo not given) | 3.47% (active) | 71.3% | 102% | 99.3% | 113% | 44.2% | 61.9% | 91.1% | 65.1% | 77.6% | 64.3% | 26.5% | 35% | 27.3% | 107% | 80.6% | –
COc1ccc(Nc2cc(NC(=O)CNc3cc(OC)c(Cl)c(OC)c3Cl)ncn2)cc1 | 62.5% | 78.2% | 88.1% | 80.1% | 79.8% | 74.2% | 81.6% | 84.8% | 47.1% | 83.2% | 74% | 96.3% | 71.7% | 69.9% | 95.5% | 81.5% | –
C#C[C@@]1(O)[C@@H](CO)O[C@@H](n2cnc3c(-c4ccccc4)ncnc32)[C@@H]1O | 106% | 107% | 101% | 98.5% | 105% | 106% | 107% | 102% | 84% | 102% | 100% | 111% | 82.1% | 99.8% | 103% | 106% | –
Oc1ccccc1-c1nc2c3ccccc3c3ccccc3c2o1 | 75.5% | 89% | 114% | 76.4% | 90.4% | 74.1% | 97.2% | 94.5% | 78.9% | 103% | 99.3% | 68.4% | 62.4% | 80.7% | 103% | 93.3% | –
S=C(Nc1ccccc1)c1ccccn1 | 56.5% | 91.2% | 88.9% | 100% | 90.9% | 1.38% (active) | 67.7% | 93.1% | 96.6% | 90.5% | 103% | 89.6% | 77.5% | 92.5% | 98.7% | 99.8% | –
COc1ccc(NC(=O)c2sc3nc(C)c(C(C)=O)cc3c2N)cc1 | 85.6% | 91.9% | 91.3% | 95.7% | 99.3% | 115% | 109% | 98.9% | 82.7% | 86.5% | – | 97% | 95.7% | 88.6% | 103% | 105% | 105%
